ABCB6 inh 2 = blocks the human ABCB6 transporter. AID 602162. fluorescence ratio to DMSO, % at 10 µM. 360,000 tested, 0.19% active. K562-ABCB6 porphyrin accumulation, flow cytometry, 1 h; hits give low values;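 active = fluorescence ratio to DMSO below 75%, the collection mean minus 3 SD; inconclusive = too few cells collected in the well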;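 note: signal is porphyrin accumulated inside mitochondria; lower ratio means ABCB6 inhibition with less porphyrin fluorescence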
Granule exo inh = blocks lytic granule exocytosis; TALL-104 LAMP-1 surface exposure, flow cytometry; cells stimulated with thapsigargin and PMA; inhibition, % at 10 µM; 360,000 tested, 0.66% active;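 active = inhibition above about 55%, limit read from the data; inconclusive = no clear call, values can overlap the other calls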
Rev-erbA mod = Rev-erb alpha (human) modulation; P20393; Rev-erbα–FITC-DNA binding, fluorescence polarization, 90 min; activity, % at 10 µM; 370,000 tested, 0.79% active; AID 1259318;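 active = activity above about 14%, limit read from the data; passing the limit was not always enough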
PG9 binder = PG9 antibody binding by small molecule; TR-FRET gp120-PG9 antibody binding; inhibition, % at 6.7 µM; 360,000 tested, 0.43% active; AID 624416; in the data active = inhibition above about 8.5%
VLA-4 inh = inhibition in a human VLA-4 binding assay | P13612 | VLA-4 expressing cells, ligand binding flow cytometry | inhibition, % (about 7 µM as worked out from the volumes in the protocol) | 330,000 tested, 0.2% active; in the data active = inhibition above about 50%
Granule exo CP1 = lytic granule exocytosis inhibition. 1,500 tested, 11% active. shares compounds with Granule exo inh. TALL-104 cells, LAMP-1 externalization, flow cytometry; stimulated with PMA plus thapsigargin. inhibition, % at 10 µM; in the data active = inhibition above about 60%
Large screens that a line does not name were inactive (follow-up assays come after a bar, where shown). The list is not random: actives were taken first. Their share in the collection is about 2%.

Fc1ccccc1CNc1nc(-c2cccnc2)nc2ccccc12	Granule exo inh 81 | Granule exo CP1 inactive
Cc1ccc(C(=O)/C=C/c2c[nH]c3ccccc23)cc1	none
COc1ccc(Cl)cc1N(C(=O)c1ccco1)C(C(=O)NC1CCCC1)c1ccco1 (configuration not stated)	Granule exo inh 64 | Granule exo CP1 inactive
O=C(NC1CCCCN(Cc2cccc(C(F)(F)F)c2)C1=O)c1ccc(COc2ccccc2)cc1 (configuration not stated)	none (no result: ABCB6 inh 2, Granule exo inh, PG9 binder, VLA-4 inh)
O=C(COC(=O)CSc1ccc([N+](=O)[O-])cc1)NC1CCCCCCC1	none
COC(=O)[C@]12C[C@H](CC(=O)N3CCN(C(=O)C4CC4)CC3)C(=O)N(Cc3ccccc3)C1=C[C@H](C(C)C)O[C@@H]2C1CC1	none (no result: ABCB6 inh 2, Granule exo inh, VLA-4 inh)
COc1ccc(OC)c(NC(=O)c2cccc3c2C(=O)N(C2CCCCC2)C3)c1	Granule exo inh 78 | Granule exo CP1 inactive
CCO[C@H]1OC(C(=O)NC2CC2)=C[C@@H](c2c[nH]c3ccccc23)[C@@H]1CCCO	Granule exo inh 56 | Granule exo CP1 inactive
O=C(COC(=O)c1cccc(Cl)c1Cl)NC1CCCC1	none
COc1ccc(NC(=O)C2CCN(C(=O)c3ccc(OC)cc3)CC2)cc1	none
Cc1ccc(-c2nnc(NC(=O)COc3ccc(F)cc3Cl)o2)cc1C	none (no result: ABCB6 inh 2, Granule exo inh, PG9 binder, VLA-4 inh)
CSc1ccc(CN2CCCC(N3CCN(c4ccccc4)CC3)C2)cc1 (configuration not stated)	Granule exo inh 67 | Granule exo CP1 inactive
c1ccc(C2=NOC(c3nnc(-c4ccccc4)o3)C2)cc1 (configuration not stated)	Granule exo inh 91 (no result: VLA-4 inh) | Granule exo CP1 inactive
O=C(c1ccc(Cn2c(=S)[nH]c3ccc(N4CCOCC4)cc3c2=O)cc1)N1CCN(c2ccc(F)cc2)CC1	none
CC(C)CNC(=O)OCc1cn(Cc2cccc(C(F)(F)F)c2)nn1	none (no result: ABCB6 inh 2, Granule exo inh, PG9 binder, VLA-4 inh)
CCCCn1c(=O)[nH]c(=O)c2c1nc(-c1ccccc1F)n2Cc1ccccc1	none
COc1ccc(CCNC(=O)c2cc3c(=O)n4cccc(C)c4nc3n(CC3CCCO3)c2=N)cc1 (configuration not stated)	Granule exo inh 62 | Granule exo CP1 inactive
O=C(CCN1CCOCC1)Nc1c(-c2ccccc2)c2cc(Br)ccc2[nH]c1=O	none
O=C(CCCc1nc(-c2ccc(Cl)cc2)no1)NC1CCCC1	Granule exo inh 57 | Granule exo CP1 inactive
Cc1ccc(S(=O)(=O)N2CCN(C(=S)NCc3ccc4c(c3)OCO4)CC2)cc1	Granule exo inh 75 | Granule exo CP1 inactive
N#Cc1nc(COc2ccccc2Cl)oc1NCc1ccc(F)cc1	Granule exo inh 59 | Granule exo CP1 inactive
C[C@@H](c1ccccc1)N1C[C@@H](COCc2ccccc2)Oc2cc(N3CC[C@H](N(C)C)C3)ccc2S1(=O)=O	Granule exo inh 70 (no result: VLA-4 inh) | Granule exo CP1 inactive
COc1cc(CNC(C)(C)CO)cc(Br)c1OCc1ccc(Cl)cc1Cl	Granule exo inh 79 | Granule exo CP1 inactive
CC(=O)CC[C@@H]1CC[C@]2(CCCN(S(C)(=O)=O)C2)O1	none (no result: ABCB6 inh 2, Granule exo inh, PG9 binder, VLA-4 inh)
O=C(CSc1nc(C2CC2)nc2ccccc12)Nc1ccccc1	Granule exo inh 78 | Granule exo CP1 inactive
CCOC(=O)c1c(CSc2ccccc2)n(C)c2cc(Br)c(O)c(CN(C)C)c12	Granule exo inh 73 | Granule exo CP1 107
CCOC(=O)c1c(CSc2ccccc2)n(C)c2ccc(O)c(CN3CCN(C)CC3)c12	Granule exo inh 59 | Granule exo CP1 inactive
c1ccc(CN2CCCC3CC2c2ccccc23)cc1 (configuration not stated)	none (no result: ABCB6 inh 2, Granule exo inh, VLA-4 inh)
Cc1ccc(Br)cc1S(=O)(=O)N1CCN(c2ccccc2)CC1	Granule exo inh 66 | Granule exo CP1 inactive
CCCC1CCC2(CC1)CCC2OC(=S)NCc1cccc(OC)c1 (configuration not stated)	none (no result: ABCB6 inh 2, Granule exo inh, PG9 binder, VLA-4 inh)
CC(C)CNc1cccc2c1S(=O)(=O)N[C@@H](CC(C)C)CO2	none (no result: ABCB6 inh 2, Granule exo inh, VLA-4 inh)
CC(Nc1nc(N2CCNCC2)nc2ccccc12)c1ccccc1 (configuration not stated)	Granule exo inh 87 | Granule exo CP1 79
CC(C)(C)c1ccc(S(=O)(=O)NCC(=O)N2CCN(c3ncccn3)CC2)cc1	none (no result: ABCB6 inh 2, Granule exo inh, PG9 binder, VLA-4 inh)
CCc1ccc2[nH]c(C(=O)Nc3ccc(C)c(F)c3)cc2c1	none
COc1ccc(-c2cc(NC(=O)Cc3c(C)[nH]c4ccccc34)ccc2Nc2cccnc2)cc1F	none (no result: ABCB6 inh 2, Granule exo inh, VLA-4 inh)
N#CC(C#N)=C1C=CC=CN1/C(=C\c1ccccc1)C(=O)c1cccs1	none

Screening results: PubChem, several laboratories
